These results are taken from PubChem BioAssay.

Unmarked numbers belong to inactive results. For some of these results: Measured potencies and affinities stand elsewhere. Activity calls are given as the source filed them. Unless noted, how the calls were made is not given here.

Assay [1] can be described thus: antimalarial activity against Dd2 strain (AID 2302;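 active means growth inhibition above 50% at the single 2 µM test dose, taken to imply half-maximal potency below 2 µM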;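 further: 0% = DMSO untreated growth and 100% = chloroquine plus artemisinin killed control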). The conditions noted are these: P. falciparum Dd2 in RBCs, LDH growth readout, 72 h; at 2 µM; hits give high values.
Assay [2] in a line: HepG2 cytotoxicity, primary screen, cytotoxicity control for P. falciparum antimalarial project, cell-based, ATP luminescence (AID 2303;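 active means inhibition above 50%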;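 further: 0% = DMSO wells and 100% = digitonin-killed cells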). The conditions noted are these: HepG2 viability, 24-48 h, at 10 µM, hits give high values.
For assay [3], the target named is L-lactate dehydrogenase (Plasmodium falciparum (isolate CDC / Honduras)) (UniProt Q27743). Nature of the assay: PfLDH activity inhibition – cell lysate, 3D7 strain, counter-screen for P. falciparum growth inhibition project (AID 2304).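 Further: 0% = vehicle and 100% = reference inhibitor.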 The conditions noted are these: P. falciparum 3D7 crude extract, LDH APAD/NBT absorbance; at 2 µM; hits give high values. Background: A counterscreen serves to expose hits that act by an unwanted route or on another target.
Chain of L-lactate dehydrogenase (Plasmodium falciparum (isolate CDC / Honduras)) (Q27743 whole entry, looked up): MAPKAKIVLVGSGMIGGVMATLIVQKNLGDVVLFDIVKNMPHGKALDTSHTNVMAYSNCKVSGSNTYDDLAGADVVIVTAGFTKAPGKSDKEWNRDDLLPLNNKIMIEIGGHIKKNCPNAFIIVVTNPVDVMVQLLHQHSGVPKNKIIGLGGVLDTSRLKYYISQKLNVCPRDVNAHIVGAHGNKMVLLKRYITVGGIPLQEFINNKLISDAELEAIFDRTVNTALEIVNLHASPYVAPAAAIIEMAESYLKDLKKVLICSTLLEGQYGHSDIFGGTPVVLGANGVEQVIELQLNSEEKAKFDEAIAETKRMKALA

Assay [4] is described as follows: inhibition of 3D7 malaria parasite growth – strain 3D7 (AID 2306).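 Further: 0% = DMSO wells and 100% = chloroquine plus artemisinin control wells.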 The conditions noted are these: P. falciparum 3D7 erythrocytic growth, LDH absorbance, 72 h; at 2 µM; hits give high values.
Assay [5] has as its target Calcium-dependent protein kinase 1 (Plasmodium falciparum (isolate 3D7)) (UniProt P62344). The experiment in a line: PfCDPK1 kinase inhibitors, biochemical, TCAMS library (AID 1159585; cut-off not given, nearly all actives have IC50 up to about 0.98 µM;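 further: inhibitors leave more ATP so luminescence rises with inhibition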). The conditions noted are these: recombinant PfCDPK1, Kinase-Glo ATP depletion luminescence.
In assay [6] the target is Plasmodium falciparum protein kinase 6 (PK6, PF3D7_1337100) (UniProt Q8IDW1). Nature of the assay: PfPK6 kinase inhibitors, biochemical, TCAMS library (AID 1159586). The conditions noted are these: recombinant PfPK6, Kinase-Glo ATP depletion luminescence. (In general: Kinase-Glo reads ATP consumption through a luciferase reaction.)
Chain of Plasmodium falciparum protein kinase 6 (PK6, PF3D7_1337100) (Q8IDW1 1-305): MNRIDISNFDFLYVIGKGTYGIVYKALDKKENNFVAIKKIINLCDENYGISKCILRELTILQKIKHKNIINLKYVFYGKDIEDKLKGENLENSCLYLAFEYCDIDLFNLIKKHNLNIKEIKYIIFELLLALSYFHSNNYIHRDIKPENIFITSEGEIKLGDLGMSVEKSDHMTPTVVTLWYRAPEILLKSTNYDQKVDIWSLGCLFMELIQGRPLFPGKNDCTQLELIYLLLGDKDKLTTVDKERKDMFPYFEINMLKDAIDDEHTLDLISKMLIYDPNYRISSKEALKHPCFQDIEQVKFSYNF
Assay [7] deals with Protein kinase 7 (PK7), Plasmodium falciparum 3D7 (PF3D7_0213400) (UniProt Q7YTF7). Nature of the assay: inhibition of Plasmodium PK7 catalytic activity – biochemical, TCAMS antimalarial set, Kinase-Glo luminescence (AID 1159587). The conditions noted are these: recombinant PfPK7, Kinase-Glo ATP depletion luminescence.
Chain of Protein kinase 7 (PK7), Plasmodium falciparum 3D7 (PF3D7_0213400) (Q7YTF7 1-343): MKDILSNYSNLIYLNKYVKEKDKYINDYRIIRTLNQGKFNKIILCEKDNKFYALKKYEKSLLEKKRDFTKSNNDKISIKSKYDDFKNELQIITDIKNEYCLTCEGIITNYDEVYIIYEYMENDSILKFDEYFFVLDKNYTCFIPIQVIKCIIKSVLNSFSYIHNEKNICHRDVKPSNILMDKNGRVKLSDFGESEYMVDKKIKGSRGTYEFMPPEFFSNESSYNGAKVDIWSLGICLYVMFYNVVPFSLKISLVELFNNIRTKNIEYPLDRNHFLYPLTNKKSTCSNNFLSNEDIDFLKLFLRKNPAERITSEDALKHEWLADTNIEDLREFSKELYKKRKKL
Assay [8] has as its target Calcium-dependent protein kinase 4 (Plasmodium falciparum (isolate 3D7)) (UniProt Q8IBS5). The experiment in a line: PfCDPK4 kinase inhibitors, biochemical, TCAMS library (AID 1159588; cut-off not given, nearly all actives have IC50 up to about 0.91 µM). The conditions noted are these: recombinant PfCDPK4, Kinase-Glo ATP depletion luminescence.

Chain of Calcium-dependent protein kinase 4 (Plasmodium falciparum (isolate 3D7)) (Q8IBS5 whole entry, looked up): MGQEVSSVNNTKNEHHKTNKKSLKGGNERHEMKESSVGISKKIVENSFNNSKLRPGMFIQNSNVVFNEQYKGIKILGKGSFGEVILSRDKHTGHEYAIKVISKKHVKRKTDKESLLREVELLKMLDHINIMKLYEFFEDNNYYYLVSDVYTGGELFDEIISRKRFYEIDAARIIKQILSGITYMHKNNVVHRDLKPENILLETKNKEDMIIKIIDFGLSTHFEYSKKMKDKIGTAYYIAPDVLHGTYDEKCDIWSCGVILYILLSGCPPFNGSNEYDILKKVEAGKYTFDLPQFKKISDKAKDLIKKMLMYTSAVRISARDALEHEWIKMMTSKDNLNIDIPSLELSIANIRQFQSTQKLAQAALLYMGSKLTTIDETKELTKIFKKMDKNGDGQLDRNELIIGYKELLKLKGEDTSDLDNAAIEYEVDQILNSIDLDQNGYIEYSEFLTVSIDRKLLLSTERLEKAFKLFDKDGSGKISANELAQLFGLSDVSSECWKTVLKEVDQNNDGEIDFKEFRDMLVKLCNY
Chain of Calcium-dependent protein kinase 1 (Plasmodium falciparum (isolate 3D7)) (P62344 whole entry, looked up): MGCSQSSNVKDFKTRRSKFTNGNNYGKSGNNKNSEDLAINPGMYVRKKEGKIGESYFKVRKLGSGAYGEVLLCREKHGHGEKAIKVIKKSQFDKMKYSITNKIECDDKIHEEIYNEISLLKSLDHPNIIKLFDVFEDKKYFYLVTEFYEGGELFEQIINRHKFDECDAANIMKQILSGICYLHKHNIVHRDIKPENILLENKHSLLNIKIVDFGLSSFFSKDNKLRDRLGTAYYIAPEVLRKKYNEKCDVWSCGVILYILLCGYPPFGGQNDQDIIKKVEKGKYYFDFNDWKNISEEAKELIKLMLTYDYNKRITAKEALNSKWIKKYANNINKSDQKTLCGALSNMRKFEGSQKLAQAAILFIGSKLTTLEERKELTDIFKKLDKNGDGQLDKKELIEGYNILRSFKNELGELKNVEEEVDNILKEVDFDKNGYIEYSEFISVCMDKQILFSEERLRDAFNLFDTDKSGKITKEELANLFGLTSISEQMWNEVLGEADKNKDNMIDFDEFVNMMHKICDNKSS

By inhibition is commonly meant the relative decrease from the control value, in per cent. In the case of `CC(=NN=C(N)N)C(=O)Nc1ccc(Cl)c(Cl)c1`, the growth inhibition in assay [1] is 97% (active); in assay [4] it was 101% (active). In addition, the inhibition in assay [2] was -3%; in assay [3], 0%. For the same compound, the outcome in assay [5], in assay [6], in assay [7] and in assay [8] was inactive.

Consider `COc1cc(Cc2cnc(N)nc2N)cc(OCCCCC2NC(=O)NC2=O)c1OC` (stereo not given), for which the results for the growth inhibition in assay [1] and in assay [4] were -1% and 94% (active), respectively. The inhibition in assay [2] is 2%; in assay [3], -3%. Also, the outcome in assay [5], in assay [6], in assay [7] and in assay [8] was inactive.

With `O=C(NCC1CCC(C(=O)NCc2cccc3ccccc23)CC1)c1ccc(O)c(-c2ccc(Cl)c(Cl)c2)c1` (stereo not given), the figures for the growth inhibition in assay [1] and in assay [4] were 92% (active) and 100% (active), respectively. The inhibition in assay [2] was 0%; in assay [3], -6%. Also, the outcome in assay [5], in assay [6], in assay [7] and in assay [8] was inactive.

For `Cc1cc(NC(=O)Nc2ccc(C(C)C)cc2)c2ccccc2n1`, the figures for the growth inhibition in assay [1] and in assay [4] were 16% and 99% (active), respectively. In addition, the inhibition was 7% in assay [2] and -1% in assay [3]. The outcome in assay [5], in assay [6], in assay [7] and in assay [8] was inactive.

For `CN(Cc1ccc(-c2ccc(C(F)(F)F)cc2)cc1)C(=O)Cn1c(CCc2cccc(F)c2F)cc(=O)c2ccc(OCCCN3CCCCC3)cc21`, the growth inhibition in assay [1] was 90% (active); in assay [4] it was 103% (active). The inhibition was 79% (active) in assay [2] and 5% in assay [3]. Also, the outcome in assay [5], in assay [6], in assay [7] and in assay [8] was inactive.

Take `O=C(CCc1nc2c(cnn2-c2ccccc2)c(=O)[nH]1)NC1CCSc2ccccc21` (stereo not given): the figures for the growth inhibition in assay [1] and in assay [4] were 52% (active) and 95% (active), respectively. For the same compound, the figures for the inhibition in assay [2] and in assay [3] were 10% and -2%, respectively. The result in assay [5], in assay [6], in assay [7] and in assay [8] was inactive.

For the compound `CN(C)c1ccc(NC(=O)Nc2ccnc3ccc(Br)cc23)cc1`, the growth inhibition in assay [1] is 21%; in assay [4], 91% (active). For the same compound, the inhibition in assay [2] is -5%; in assay [3] it was 6%. Further, the result in assay [5], in assay [6], in assay [7] and in assay [8] was inactive.

Turning to `c1csc(-c2nc(N3CCCC3)ncc2-c2ccsc2)n1`, the growth inhibition in assay [1] was 75% (active); in assay [4] it was 89% (active). Also, the inhibition in assay [2] is 1%; in assay [3] it was 3%. Further, the result in assay [5], in assay [6], in assay [7] and in assay [8] was inactive.

`CS(=O)(=O)c1ccc(CNCc2cccc(-c3cccc(-c4nc5ccccc5[nH]4)c3)c2)cc1`: the values for the growth inhibition in assay [1] and in assay [4] were 47% and 101% (active), respectively. Further, the figures for the inhibition in assay [2] and in assay [3] were 3% and -7%, respectively. The outcome in assay [5], in assay [6], in assay [7] and in assay [8] was inactive.

In the case of `OCc1ccc2nc3c(cc2c1)-c1cccc2cccc-3c12`, the growth inhibition in assay [1] was -1%; in assay [4], 96% (active). The inhibition was 16% in assay [2] and 4% in assay [3]. Besides, the outcome in assay [5], in assay [6], in assay [7] and in assay [8] was inactive.

On to `Cc1ccc(Nc2ccnc3cc(-c4nccs4)ccc23)cc1C(O)c1ccccc1` (stereo not given), for which the growth inhibition in assay [1] was 83% (active); in assay [4] it was 85% (active). For the same compound, the inhibition in assay [2] is 23%; in assay [3], -8%. Besides, the outcome in assay [5], in assay [6], in assay [7] and in assay [8] was inactive.

As to `NC(N)=Nc1ccc(NC(=O)Nc2ccc(N=C(N)N)cc2)cc1`, the results for the growth inhibition in assay [1] and in assay [4] were 74% (active) and 85% (active), respectively. In addition, the inhibition in assay [2] was -5%; in assay [3], 1%. Moreover, the outcome in assay [5], in assay [6], in assay [7] and in assay [8] was inactive.

On to `Cc1cc2c(cc1C(F)(F)F)N(C(=O)Nc1ccc(C(=O)NC3CCN(Cc4ccccc4)C3)cc1)CC2` (stereo not given), for which the growth inhibition is 48% in assay [1] and 100% (active) in assay [4]. The inhibition was 19% in assay [2] and -6% in assay [3]. For the same compound, the result in assay [5], in assay [6], in assay [7] and in assay [8] was inactive.

Regarding `CCN1CCCC(Nc2ccnc3cc4ccccc4cc23)C1` (stereo not given), the values for the growth inhibition in assay [1] and in assay [4] were 100% (active) and 101% (active), respectively. Moreover, the inhibition in assay [2] was 38%; in assay [3], 2%. Also, the result in assay [5], in assay [6], in assay [7] and in assay [8] was inactive.

Consider `N#Cc1ccccc1S(=O)(=O)N1CCCC(CNC(=O)[C@H](CC2CCCCC2)NC(=O)c2cc3ccccc3s2)C1` (stereo not given in full), for which the growth inhibition is 92% (active) in assay [1] and 97% (active) in assay [4]. Further, the inhibition in assay [2] was 9%; in assay [3], -2%. Also, the outcome in assay [5], in assay [6], in assay [7] and in assay [8] was inactive.

Take `COc1ccc(CNC(=O)c2cnc3c(O)cccc3c2Nc2cccc(NC(=O)c3ccc(F)cc3)c2)cc1`: the growth inhibition is 65% (active) in assay [1] and 91% (active) in assay [4]. Further, the inhibition was 50% (active) in assay [2] and 2% in assay [3]. For the same compound, the result in assay [5], in assay [6], in assay [7] and in assay [8] was inactive.

As to `CC(=O)Nc1nc(C(=O)Nc2cccc(-c3ccc4c(cnn4CC4CC4)c3)c2)cs1`, the growth inhibition in assay [1] is 67% (active); in assay [4] it was 95% (active). The inhibition in assay [2] is 16%; in assay [3], 2%. Also, the outcome in assay [5], in assay [6], in assay [7] and in assay [8] was inactive.

With `CCN(CC)CCN(CCN(CC)CC)c1ccc2c(c1)Sc1c(Cl)ccc(Cl)c1S2`, the growth inhibition in assay [1] was 94% (active); in assay [4], 98% (active). For the same compound, the inhibition is 31% in assay [2] and -5% in assay [3]. Besides, the result in assay [5], in assay [6], in assay [7] and in assay [8] was inactive.

On to `CC1c2cccc(O)c2CCN1CCc1ccc(Cl)c(Cl)c1` (stereo not given), for which the growth inhibition in assay [1] is 99% (active); in assay [4], 102% (active). The values for the inhibition in assay [2] and in assay [3] were 18% and -1%, respectively. In addition, the result in assay [5], in assay [6], in assay [7] and in assay [8] was inactive.

On to `CCCCNC(=O)[C@H](CC1CCCCC1)NC(=O)c1ccc(O)c(-c2cccc(C(F)(F)F)c2)c1`, for which the growth inhibition was 86% (active) in assay [1] and 98% (active) in assay [4]. Besides, the values for the inhibition in assay [2] and in assay [3] were -8% and 0%, respectively. For the same compound, the result in assay [5], in assay [6], in assay [7] and in assay [8] was inactive.
